7 sequences from publication PMC11006913 can be followed below.

Holding throughout (assay): PBM; 200 nM protein, PBS
What all share (details): dsDNA, one strand shown

Experiment [1] concerns the target SHOX (Homo sapiens, UniProt O15266 103-189).
The target in experiment [2] is T1, PAX4 (Homo sapiens, UniProt O43316 9-242, R200K).
T1 sequence: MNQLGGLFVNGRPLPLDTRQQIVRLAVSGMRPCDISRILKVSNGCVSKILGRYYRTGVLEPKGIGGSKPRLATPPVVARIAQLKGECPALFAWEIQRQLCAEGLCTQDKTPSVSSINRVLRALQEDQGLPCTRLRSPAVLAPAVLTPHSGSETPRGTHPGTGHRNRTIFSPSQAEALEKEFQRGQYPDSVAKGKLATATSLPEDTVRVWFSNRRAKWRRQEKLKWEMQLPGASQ

In experiment [3] the target is T2, PAX4 (Homo sapiens, UniProt O43316 9-242).
T2 sequence: T1 sequence with K192R

For another experiment, the target named is T3, NKX2-6 (Homo sapiens, UniProt A6NCS4 118-204, R150C).
T3 sequence: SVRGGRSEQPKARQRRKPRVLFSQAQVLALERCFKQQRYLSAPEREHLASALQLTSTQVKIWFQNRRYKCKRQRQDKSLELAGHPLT

In experiment [4] the target is T4, PAX4 (Homo sapiens, UniProt O43316 9-242, R200Q).
T4 sequence: T1 sequence with K192Q

In experiment [5] the target is SHOX (Homo sapiens, UniProt O15266 103-189, R173C).
Experiment [6] concerns the target T5, PAX4 (Homo sapiens, UniProt O43316 9-242, F177V).
T5 sequence: T1 sequence with F169V, K192R

Experiment [7] addresses T6, PAX4 (Homo sapiens, UniProt O43316 9-242, F177Y).
T6 sequence: T1 sequence with F169Y, K192R

Experiment [8] deals with T7, PAX4 (Homo sapiens, UniProt O43316 9-242, R227W).
T7 sequence: T1 sequence with K192R, R219W

Experiment [9] addresses HOXB9 (Homo sapiens, UniProt P17482 171-250).
Experiment [10] has as its target HOXC10 (Homo sapiens, UniProt Q9NYD6 254-340).
Experiment [11] deals with ALX1 (Homo sapiens, UniProt Q15699 118-204, L144V).
The target in experiment [12] is ALX3 (Homo sapiens, UniProt O95076 139-225, N203Q).
The target in experiment [13] is ALX1 (Homo sapiens, UniProt Q15699 118-204, L144R).
Experiment [14] has as its target HOXC10 (Homo sapiens, UniProt Q9NYD6 254-340, K271E).
Experiment [15] addresses ALX3 (Homo sapiens, UniProt O95076 139-225).
Experiment [16] deals with ALX3 (Homo sapiens, UniProt O95076 139-225, L168Q).
Experiment [17] addresses ALX3 (Homo sapiens, UniProt O95076 139-225, L168V).
Experiment [18] addresses ALX1 (Homo sapiens, UniProt Q15699 118-204).
In experiment [19] the target is ALX3 (Homo sapiens, UniProt O95076 139-225, N203S).
Experiment [20] deals with HOXB9 (Homo sapiens, UniProt P17482 171-250, R186Q).
Experiment [21] concerns the target PRRX1 (Homo sapiens, UniProt P54821 80-166, F113S).
Experiment [22] addresses PRRX1 (Homo sapiens, UniProt P54821 80-166).
For experiment [23], the target named is MSX2 (Homo sapiens, UniProt P35548 130-214, R199I).
In experiment [24] the target is MSX2 (Homo sapiens, UniProt P35548 130-214).
Experiment [25] addresses MSX2 (Homo sapiens, UniProt P35548 130-214, F161Y).
Another experiment addresses PITX2 (Homo sapiens, UniProt Q99697 72-157).

Changes are numbered by the printed parent chain.

Sequence of SHOX (Homo sapiens, UniProt O15266 103-189) (O15266 103-189): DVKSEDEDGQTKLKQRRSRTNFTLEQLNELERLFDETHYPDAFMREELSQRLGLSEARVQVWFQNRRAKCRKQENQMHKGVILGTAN
Sequence of SHOX (Homo sapiens, UniProt O15266 103-189, R173C) (O15266 103-189 R173C): as the sequence (O15266 103-189) above, with R71C counted along it
Sequence of HOXB9 (Homo sapiens, UniProt P17482 171-250) (P17482 171-250): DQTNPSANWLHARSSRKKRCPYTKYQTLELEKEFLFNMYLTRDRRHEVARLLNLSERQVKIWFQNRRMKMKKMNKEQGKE
Sequence of PRRX1 (Homo sapiens, UniProt P54821 80-166, F113S) (P54821 80-166 F113S): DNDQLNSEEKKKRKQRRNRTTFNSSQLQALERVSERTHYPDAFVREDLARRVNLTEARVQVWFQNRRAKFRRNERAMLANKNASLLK
Sequence of PRRX1 (Homo sapiens, UniProt P54821 80-166) (P54821 80-166): as the sequence (P54821 80-166 F113S) above, with S34F counted along it
Sequence of ALX3 (Homo sapiens, UniProt O95076 139-225, N203S) (O95076 139-225 N203S): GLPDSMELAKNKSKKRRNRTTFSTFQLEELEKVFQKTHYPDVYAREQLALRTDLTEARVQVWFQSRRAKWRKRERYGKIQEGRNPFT
Sequence of ALX3 (Homo sapiens, UniProt O95076 139-225, L168V) (O95076 139-225 L168V): as the sequence (O95076 139-225 N203S) above, with L30V, S65N counted along it
Sequence of MSX2 (Homo sapiens, UniProt P35548 130-214, F161Y) (P35548 130-214 F161Y): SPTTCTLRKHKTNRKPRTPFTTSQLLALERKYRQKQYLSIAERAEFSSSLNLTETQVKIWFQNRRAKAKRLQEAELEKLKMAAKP
Sequence of MSX2 (Homo sapiens, UniProt P35548 130-214) (P35548 130-214): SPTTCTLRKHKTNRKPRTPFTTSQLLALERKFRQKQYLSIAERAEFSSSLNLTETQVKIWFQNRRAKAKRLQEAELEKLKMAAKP
Sequence of ALX3 (Homo sapiens, UniProt O95076 139-225, L168Q) (O95076 139-225 L168Q): as the sequence (O95076 139-225 N203S) above, with L30Q, S65N counted along it
Sequence of ALX1 (Homo sapiens, UniProt Q15699 118-204, L144R) (Q15699 118-204 L144R): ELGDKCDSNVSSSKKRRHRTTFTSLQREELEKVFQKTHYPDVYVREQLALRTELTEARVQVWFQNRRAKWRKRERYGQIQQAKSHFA
Sequence of HOXC10 (Homo sapiens, UniProt Q9NYD6 254-340, K271E) (Q9NYD6 254-340 K271E): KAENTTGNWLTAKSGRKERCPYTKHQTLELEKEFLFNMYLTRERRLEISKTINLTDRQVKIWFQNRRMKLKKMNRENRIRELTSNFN
Sequence of ALX1 (Homo sapiens, UniProt Q15699 118-204, L144V) (Q15699 118-204 L144V): as the sequence (Q15699 118-204 L144R) above, with R27V counted along it
Sequence of ALX1 (Homo sapiens, UniProt Q15699 118-204) (Q15699 118-204): as the sequence (Q15699 118-204 L144R) above, with R27L counted along it
Sequence of HOXC10 (Homo sapiens, UniProt Q9NYD6 254-340) (Q9NYD6 254-340): as the sequence (Q9NYD6 254-340 K271E) above, with E18K counted along it
Sequence of MSX2 (Homo sapiens, UniProt P35548 130-214, R199I) (P35548 130-214 R199I): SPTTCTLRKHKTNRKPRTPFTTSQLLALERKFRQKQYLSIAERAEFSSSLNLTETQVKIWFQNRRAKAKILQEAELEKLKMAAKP
Sequence of ALX3 (Homo sapiens, UniProt O95076 139-225, N203Q) (O95076 139-225 N203Q): as the sequence (O95076 139-225 N203S) above, with S65Q counted along it
Sequence of ALX3 (Homo sapiens, UniProt O95076 139-225) (O95076 139-225): as the sequence (O95076 139-225 N203S) above, with S65N counted along it
Sequence of HOXB9 (Homo sapiens, UniProt P17482 171-250, R186Q) (P17482 171-250 R186Q): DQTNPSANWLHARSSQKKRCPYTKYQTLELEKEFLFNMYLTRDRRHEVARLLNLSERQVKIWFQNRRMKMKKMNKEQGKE

As for CACCACCC, the binding signal with SHOX [1] is 7.17 upbm affinity estimate (log intensity, higher = more binding, comparable within an allelic series); with PAX4 [2] it was 9.48 upbm affinity estimate (log intensity, higher = more binding, comparable within an allelic series); in the experiment with PAX4 [3], 9.49 upbm affinity estimate (log intensity, higher = more binding, comparable within an allelic series); in the experiment with NKX2-6, 9.46 upbm affinity estimate (log intensity, higher = more binding, comparable within an allelic series); with PAX4 [4], 9.54 upbm affinity estimate (log intensity, higher = more binding, comparable within an allelic series); with SHOX [5], 7.25 upbm affinity estimate (log intensity, higher = more binding, comparable within an allelic series). Moreover, the binding signal with PAX4 [6] was 9.4 upbm affinity estimate (log intensity, higher = more binding, comparable within an allelic series); in the experiment with PAX4 [7] it was 9.47 upbm affinity estimate (log intensity, higher = more binding, comparable within an allelic series); with PAX4 [8] it was 9.4 upbm affinity estimate (log intensity, higher = more binding, comparable within an allelic series).

Regarding GATATGTA, the binding signal was 8.18 upbm affinity estimate (log intensity, higher = more binding, comparable within an allelic series) in the experiment with SHOX [1]; 9.76 upbm affinity estimate (log intensity, higher = more binding, comparable within an allelic series) with HOXB9 [9]; 7.81 upbm affinity estimate (log intensity, higher = more binding, comparable within an allelic series) in the experiment with SHOX [5].

As to GCCTGCCC, the binding signal with SHOX [1] was 7.04 upbm affinity estimate (log intensity, higher = more binding, comparable within an allelic series); with HOXC10 [10] it was 10.1 upbm affinity estimate (log intensity, higher = more binding, comparable within an allelic series); with ALX1 [11], 6.56 upbm affinity estimate (log intensity, higher = more binding, comparable within an allelic series); with ALX3 [12] it was 7.64 upbm affinity estimate (log intensity, higher = more binding, comparable within an allelic series); in the experiment with SHOX [5] it was 7.13 upbm affinity estimate (log intensity, higher = more binding, comparable within an allelic series); with ALX1 [13] it was 6.58 upbm affinity estimate (log intensity, higher = more binding, comparable within an allelic series). The binding signal with HOXC10 [14] was 10 upbm affinity estimate (log intensity, higher = more binding, comparable within an allelic series); in the experiment with ALX3 [15], 7.67 upbm affinity estimate (log intensity, higher = more binding, comparable within an allelic series); with ALX3 [16], 7.69 upbm affinity estimate (log intensity, higher = more binding, comparable within an allelic series); with ALX3 [17], 7.69 upbm affinity estimate (log intensity, higher = more binding, comparable within an allelic series); with ALX1 [18] it was 6.62 upbm affinity estimate (log intensity, higher = more binding, comparable within an allelic series); with ALX3 [19], 7.72 upbm affinity estimate (log intensity, higher = more binding, comparable within an allelic series).

For the sequence AATTAGGA, the binding signal with SHOX [1] is 11.4 upbm affinity estimate (log intensity, higher = more binding, comparable within an allelic series); in the experiment with HOXB9 [9], 10.3 upbm affinity estimate (log intensity, higher = more binding, comparable within an allelic series); with SHOX [5] it was 9.06 upbm affinity estimate (log intensity, higher = more binding, comparable within an allelic series); with HOXB9 [20], 10.2 upbm affinity estimate (log intensity, higher = more binding, comparable within an allelic series).

In the case of CGAACCGC, the binding signal with SHOX [1] is 7.29 upbm affinity estimate (log intensity, higher = more binding, comparable within an allelic series); with PRRX1 [21], 9.29 upbm affinity estimate (log intensity, higher = more binding, comparable within an allelic series); in the experiment with SHOX [5], 7.2 upbm affinity estimate (log intensity, higher = more binding, comparable within an allelic series); with PRRX1 [22] it was 9.38 upbm affinity estimate (log intensity, higher = more binding, comparable within an allelic series).

Turning to CGGGGGGC, the binding signal is 7.33 upbm affinity estimate (log intensity, higher = more binding, comparable within an allelic series) with SHOX [1]; 9.22 upbm affinity estimate (log intensity, higher = more binding, comparable within an allelic series) with PAX4 [2]; 9.41 upbm affinity estimate (log intensity, higher = more binding, comparable within an allelic series) with PAX4 [3]; 9.61 upbm affinity estimate (log intensity, higher = more binding, comparable within an allelic series) with MSX2 [23]; 9.12 upbm affinity estimate (log intensity, higher = more binding, comparable within an allelic series) with PAX4 [4]; 7 upbm affinity estimate (log intensity, higher = more binding, comparable within an allelic series) with SHOX [5]. The binding signal with PAX4 [6] was 8.99 upbm affinity estimate (log intensity, higher = more binding, comparable within an allelic series); with MSX2 [24], 9.76 upbm affinity estimate (log intensity, higher = more binding, comparable within an allelic series); in the experiment with PAX4 [7], 9.11 upbm affinity estimate (log intensity, higher = more binding, comparable within an allelic series); with MSX2 [25], 9.77 upbm affinity estimate (log intensity, higher = more binding, comparable within an allelic series); with PAX4 [8], 9.12 upbm affinity estimate (log intensity, higher = more binding, comparable within an allelic series).

CCCGGCAC: the binding signal in the experiment with SHOX [1] was 7.01 upbm affinity estimate (log intensity, higher = more binding, comparable within an allelic series); with PRRX1 [21], 9.16 upbm affinity estimate (log intensity, higher = more binding, comparable within an allelic series); with PITX2, 7.81 upbm affinity estimate (log intensity, higher = more binding, comparable within an allelic series); in the experiment with SHOX [5], 7.19 upbm affinity estimate (log intensity, higher = more binding, comparable within an allelic series); with PRRX1 [22], 9.19 upbm affinity estimate (log intensity, higher = more binding, comparable within an allelic series).
